The source of these data is ChEMBL document CHEMBL1961873, “Compounds: GSK PKIS; Assays: Nanosyn kinase panel” (2012).

Each structure is given as a SMILES string. Where “and” joins values, the source holds several entries; their conditions need not be identical. Equal values may be shown once.

The target in one assay is T1, Interleukin-1 receptor-associated kinase 4 (Homo sapiens) (UniProt Q9NWZ3).
T1 sequence (whole entry): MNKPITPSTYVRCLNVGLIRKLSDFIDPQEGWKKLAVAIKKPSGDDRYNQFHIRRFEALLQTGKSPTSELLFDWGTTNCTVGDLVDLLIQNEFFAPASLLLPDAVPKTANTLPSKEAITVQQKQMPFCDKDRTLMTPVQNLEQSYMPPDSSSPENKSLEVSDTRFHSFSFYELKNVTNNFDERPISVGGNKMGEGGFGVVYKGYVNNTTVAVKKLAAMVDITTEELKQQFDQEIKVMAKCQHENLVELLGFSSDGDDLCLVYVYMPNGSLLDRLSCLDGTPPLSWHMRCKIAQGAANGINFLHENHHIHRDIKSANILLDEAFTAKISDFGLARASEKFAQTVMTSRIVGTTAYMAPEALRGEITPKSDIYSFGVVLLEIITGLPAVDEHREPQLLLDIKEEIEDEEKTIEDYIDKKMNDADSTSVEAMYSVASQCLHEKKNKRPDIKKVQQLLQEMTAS
The conditions noted are these: at 0.1 µM.
For the compound `O=C1Nc2ccccc2/C1=C1\CCc2cc(O)ccc21`, the inhibition was 0.67%.
On the same count and under the same terms, with `CCS(=O)(=O)c1ccc(OC)c(Nc2ncc(-c3cccc(C(C)=O)c3)o2)c1` the figure was -3.46%; with `Cc1ccc(-c2cc3c(NC(=O)C4CC4)ncnc3o2)cc1`, -1.3%; with `COc1ccc(-c2nn3ncccc3c2-c2ccnc(Nc3ccc(F)c(F)c3)n2)cc1`, -0.54%.
Still for that read-out and setting: in the case of `O=C(Nc1n[nH]c2nnc(-c3cccnc3)cc12)C1CC1` it was -0.42%.
Still for that read-out and setting: in the case of `O=C(O[C@H]1CN[C@H](C#Cc2cc3ncnc(Nc4ccc5c(ccn5Cc5cc(F)ccc5F)c4)c3s2)C1)N1CCOCC1` it was 3.45%.
As to `COc1cccc(Nc2nccc(-c3cnn4ncccc34)n2)c1`, the inhibition came to 0.48%.
Still for that read-out and setting: in the case of `Nc1nccc(-c2c(-c3ccc(F)cc3)ncn2C2CCNCC2)n1` it was 3.05% and 0.88%; in that of `NC(=O)c1ccc2c(-c3ccnc(NCCCO)n3)c(-c3ccc(F)cc3)nn2c1`, 1.46%.
Same read-out and setting: with `CS(=O)(=O)Nc1ccc(-c2cc(-c3ccccc3)cc(C(N)=O)c2N)cc1` the figure was 0.55%; with `CS(=O)(=O)Nc1ccc(-c2ccc3c(NC(=O)C4CC4)n[nH]c3c2)cc1`, -4.64%; with `Cn1c(-c2nonc2N)nc2cnccc21`, 3.47%.
Still for that read-out and setting: in the case of `CC1=C(C(=O)Nc2ccc3[nH]ncc3c2)C(c2ccc(F)cc2)N=C(c2ccc(C(F)(F)F)nc2)N1` (configuration not stated) it was -2.11%; in that of `c1ccc(-c2n[nH]cc2-c2ccnc(-c3ccc(OCCn4ccnc4)cc3)c2)nc1`, 4.92%.
On to `CS(=O)(=O)CCNCc1ccc(-c2ccc3ncnc(Nc4ccc(OCc5cccc(C(F)(F)F)c5)cc4)c3c2)o1`, for which the inhibition came out at 2.1%.
Still for that read-out and setting: in the case of `FC(F)(F)CNc1nccc(-c2cnn3ncccc23)n1` it was 0.77%.
On the same count and under the same terms, in the case of `COc1ccc2ncn(-c3cc(O[C@H](C)c4ccccc4C(F)(F)F)c(C(N)=O)s3)c2c1` it was 1.48%.
Same read-out and setting: with `N#Cc1cccc(Nc2ncc(-c3ccccc3)o2)c1` the figure was 2.82%; with `CCN1CCC(C(=O)Nc2n[nH]c3nnc(-c4cccc(F)c4F)cc23)CC1`, 0.27%; with `CNC(=O)c1ncccc1Nc1nc(Nc2cc3c(cc2OC)CCCN3C(=O)CN(C)C)nc2[nH]ccc12`, -0.32%.
Take `CNC(=O)c1cncc(/C=C/c2ccccc2C)c1`: the inhibition is -0.44%.
`CS(=O)(=O)CCNCc1ccc(-c2ccc3ncnc(Nc4ccc(OCc5ccccc5)cc4)c3c2)o1`: the inhibition is 1.54%.
Still for that read-out and setting: in the case of `CS(=O)(=O)CCNCc1ccoc1-c1ccc2ncnc(Nc3ccc(OCc4ccccc4)cc3)c2c1` it was 0.62%.
On the same count and under the same terms, with `COc1cc2c(cc1Nc1nc(Nc3cccc(F)c3C(N)=O)c3cc[nH]c3n1)N(C(=O)CN1CCN(C(C)C)CC1)CC2` the figure was -0.19%.
Turning to `CN1CCC(n2cnc(-c3ccc(F)cc3)c2-c2ccnc(NCCO)n2)CC1`, the inhibition is -1.44%.
As to `CCn1c(-c2nonc2N)nc2cncc(C(=O)NCCNC)c21`, the inhibition turned out to be 2.49%.
On the same count and under the same terms, in the case of `OCCCNc1nccc(-c2c(-c3ccc(F)cc3)nn3cc(C(F)(F)F)ccc23)n1` it was -1.58%; in that of `NS(=O)(=O)c1ccc(N/N=C2\C(=O)Nc3ccc(C(=O)NCc4ccncc4)cc32)cc1`, -2.46%; in that of `CC1(C)CC(n2cnc(-c3ccc(F)cc3)c2-c2ccnc(N)n2)CC(C)(C)N1`, 4.73%.
Turning to `COC(=O)Nc1nc2ccc(Oc3ccc(NC(=O)Nc4cc(C(F)(F)F)ccc4F)cc3)cc2s1`, the inhibition came to 1.94%.
The same measure, in the same setting: with `COc1c(C(N)=O)cc(-c2ccc(Cl)cc2)cc1-c1ccc(S(N)(=O)=O)cc1` the figure was 1.96%.

Another assay concerns the target T1, Interleukin-1 receptor-associated kinase 4 (Homo sapiens). The conditions noted are these: at 1 µM.
On to `O=C1Nc2ccccc2/C1=C1\CCc2cc(O)ccc21`, for which the inhibition came to 5.31%.
Same read-out and setting: with `CCS(=O)(=O)c1ccc(OC)c(Nc2ncc(-c3cccc(C(C)=O)c3)o2)c1` the figure was 1.19%; with `Cc1ccc(-c2cc3c(NC(=O)C4CC4)ncnc3o2)cc1`, 2.26%.
Still for that read-out and setting: in the case of `COc1ccc(-c2nn3ncccc3c2-c2ccnc(Nc3ccc(F)c(F)c3)n2)cc1` it was 1.76%.
On the same count and under the same terms, in the case of `O=C(Nc1n[nH]c2nnc(-c3cccnc3)cc12)C1CC1` it was -0.13%; in that of `O=C(O[C@H]1CN[C@H](C#Cc2cc3ncnc(Nc4ccc5c(ccn5Cc5cc(F)ccc5F)c4)c3s2)C1)N1CCOCC1`, 2.43%; in that of `COc1cccc(Nc2nccc(-c3cnn4ncccc34)n2)c1`, 11.1%.
With `Nc1nccc(-c2c(-c3ccc(F)cc3)ncn2C2CCNCC2)n1`, the inhibition is -1.58% and -0.23%.
Still for that read-out and setting: with `NC(=O)c1ccc2c(-c3ccnc(NCCCO)n3)c(-c3ccc(F)cc3)nn2c1` the figure was 2.22%; with `CS(=O)(=O)Nc1ccc(-c2cc(-c3ccccc3)cc(C(N)=O)c2N)cc1`, 1.37%; with `CS(=O)(=O)Nc1ccc(-c2ccc3c(NC(=O)C4CC4)n[nH]c3c2)cc1`, 1.75%.
Regarding `Cn1c(-c2nonc2N)nc2cnccc21`, the inhibition is 1.21%.
On the same count and under the same terms, in the case of `CC1=C(C(=O)Nc2ccc3[nH]ncc3c2)C(c2ccc(F)cc2)N=C(c2ccc(C(F)(F)F)nc2)N1` (configuration not stated) it was 0.95%.
The same measure, in the same setting: in the case of `c1ccc(-c2n[nH]cc2-c2ccnc(-c3ccc(OCCn4ccnc4)cc3)c2)nc1` it was 0.82%.
Still for that read-out and setting: with `CS(=O)(=O)CCNCc1ccc(-c2ccc3ncnc(Nc4ccc(OCc5cccc(C(F)(F)F)c5)cc4)c3c2)o1` the figure was 3.11%; with `FC(F)(F)CNc1nccc(-c2cnn3ncccc23)n1`, 1.21%; with `COc1ccc2ncn(-c3cc(O[C@H](C)c4ccccc4C(F)(F)F)c(C(N)=O)s3)c2c1`, 0.87%.
For `N#Cc1cccc(Nc2ncc(-c3ccccc3)o2)c1`, the inhibition is 0.78%.
The same measure, in the same setting: in the case of `CCN1CCC(C(=O)Nc2n[nH]c3nnc(-c4cccc(F)c4F)cc23)CC1` it was 0.13%; in that of `CNC(=O)c1ncccc1Nc1nc(Nc2cc3c(cc2OC)CCCN3C(=O)CN(C)C)nc2[nH]ccc12`, 2.65%.
For `CNC(=O)c1cncc(/C=C/c2ccccc2C)c1`, the inhibition was found to be 2%.
The same measure, in the same setting: in the case of `CS(=O)(=O)CCNCc1ccc(-c2ccc3ncnc(Nc4ccc(OCc5ccccc5)cc4)c3c2)o1` it was 1.78%; in that of `CS(=O)(=O)CCNCc1ccoc1-c1ccc2ncnc(Nc3ccc(OCc4ccccc4)cc3)c2c1`, 1.15%; in that of `COc1cc2c(cc1Nc1nc(Nc3cccc(F)c3C(N)=O)c3cc[nH]c3n1)N(C(=O)CN1CCN(C(C)C)CC1)CC2`, -0.43%.
`CN1CCC(n2cnc(-c3ccc(F)cc3)c2-c2ccnc(NCCO)n2)CC1`: the inhibition came out at 1.47%.
Regarding `CCn1c(-c2nonc2N)nc2cncc(C(=O)NCCNC)c21`, the inhibition was 3.05%.
Same read-out and setting: with `OCCCNc1nccc(-c2c(-c3ccc(F)cc3)nn3cc(C(F)(F)F)ccc23)n1` the figure was 1.48%; with `NS(=O)(=O)c1ccc(N/N=C2\C(=O)Nc3ccc(C(=O)NCc4ccncc4)cc32)cc1`, 1.57%.
Still for that read-out and setting: with `CC1(C)CC(n2cnc(-c3ccc(F)cc3)c2-c2ccnc(N)n2)CC(C)(C)N1` the figure was 0.49%.
The same measure, in the same setting: in the case of `COC(=O)Nc1nc2ccc(Oc3ccc(NC(=O)Nc4cc(C(F)(F)F)ccc4F)cc3)cc2s1` it was 0.25%; in that of `COc1c(C(N)=O)cc(-c2ccc(Cl)cc2)cc1-c1ccc(S(N)(=O)=O)cc1`, 1.85%.
